This is an account of results in the supplement of paper PMC11001985.

Sequence of UniProt Q29980 (Q29980 whole entry): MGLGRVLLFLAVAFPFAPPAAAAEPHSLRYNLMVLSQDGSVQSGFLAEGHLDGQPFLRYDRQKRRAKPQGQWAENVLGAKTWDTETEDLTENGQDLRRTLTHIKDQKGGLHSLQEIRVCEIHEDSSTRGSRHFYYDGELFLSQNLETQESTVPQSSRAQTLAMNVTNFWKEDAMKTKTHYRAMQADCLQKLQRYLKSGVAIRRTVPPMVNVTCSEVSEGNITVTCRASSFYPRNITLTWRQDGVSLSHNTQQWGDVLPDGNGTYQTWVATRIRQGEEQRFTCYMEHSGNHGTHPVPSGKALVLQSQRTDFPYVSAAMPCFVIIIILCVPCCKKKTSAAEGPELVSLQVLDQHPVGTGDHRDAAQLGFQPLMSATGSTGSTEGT
Sequence of UniProt P48643 (P48643 whole entry): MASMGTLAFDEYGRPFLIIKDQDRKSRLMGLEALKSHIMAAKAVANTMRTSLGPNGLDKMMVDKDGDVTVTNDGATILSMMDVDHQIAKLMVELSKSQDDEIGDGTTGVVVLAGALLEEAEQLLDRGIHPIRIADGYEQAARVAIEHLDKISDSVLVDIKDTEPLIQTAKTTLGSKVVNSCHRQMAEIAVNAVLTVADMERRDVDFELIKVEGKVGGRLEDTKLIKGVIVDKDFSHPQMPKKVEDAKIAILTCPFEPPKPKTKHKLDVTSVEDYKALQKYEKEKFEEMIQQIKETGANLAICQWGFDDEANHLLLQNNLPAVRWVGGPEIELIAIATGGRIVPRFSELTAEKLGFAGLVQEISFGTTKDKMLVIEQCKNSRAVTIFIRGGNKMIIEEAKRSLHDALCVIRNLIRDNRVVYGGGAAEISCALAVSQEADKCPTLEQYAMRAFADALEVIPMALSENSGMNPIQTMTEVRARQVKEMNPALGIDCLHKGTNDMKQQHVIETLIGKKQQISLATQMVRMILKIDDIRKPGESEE
Sequence of UniProt P21333 (P21333 whole entry): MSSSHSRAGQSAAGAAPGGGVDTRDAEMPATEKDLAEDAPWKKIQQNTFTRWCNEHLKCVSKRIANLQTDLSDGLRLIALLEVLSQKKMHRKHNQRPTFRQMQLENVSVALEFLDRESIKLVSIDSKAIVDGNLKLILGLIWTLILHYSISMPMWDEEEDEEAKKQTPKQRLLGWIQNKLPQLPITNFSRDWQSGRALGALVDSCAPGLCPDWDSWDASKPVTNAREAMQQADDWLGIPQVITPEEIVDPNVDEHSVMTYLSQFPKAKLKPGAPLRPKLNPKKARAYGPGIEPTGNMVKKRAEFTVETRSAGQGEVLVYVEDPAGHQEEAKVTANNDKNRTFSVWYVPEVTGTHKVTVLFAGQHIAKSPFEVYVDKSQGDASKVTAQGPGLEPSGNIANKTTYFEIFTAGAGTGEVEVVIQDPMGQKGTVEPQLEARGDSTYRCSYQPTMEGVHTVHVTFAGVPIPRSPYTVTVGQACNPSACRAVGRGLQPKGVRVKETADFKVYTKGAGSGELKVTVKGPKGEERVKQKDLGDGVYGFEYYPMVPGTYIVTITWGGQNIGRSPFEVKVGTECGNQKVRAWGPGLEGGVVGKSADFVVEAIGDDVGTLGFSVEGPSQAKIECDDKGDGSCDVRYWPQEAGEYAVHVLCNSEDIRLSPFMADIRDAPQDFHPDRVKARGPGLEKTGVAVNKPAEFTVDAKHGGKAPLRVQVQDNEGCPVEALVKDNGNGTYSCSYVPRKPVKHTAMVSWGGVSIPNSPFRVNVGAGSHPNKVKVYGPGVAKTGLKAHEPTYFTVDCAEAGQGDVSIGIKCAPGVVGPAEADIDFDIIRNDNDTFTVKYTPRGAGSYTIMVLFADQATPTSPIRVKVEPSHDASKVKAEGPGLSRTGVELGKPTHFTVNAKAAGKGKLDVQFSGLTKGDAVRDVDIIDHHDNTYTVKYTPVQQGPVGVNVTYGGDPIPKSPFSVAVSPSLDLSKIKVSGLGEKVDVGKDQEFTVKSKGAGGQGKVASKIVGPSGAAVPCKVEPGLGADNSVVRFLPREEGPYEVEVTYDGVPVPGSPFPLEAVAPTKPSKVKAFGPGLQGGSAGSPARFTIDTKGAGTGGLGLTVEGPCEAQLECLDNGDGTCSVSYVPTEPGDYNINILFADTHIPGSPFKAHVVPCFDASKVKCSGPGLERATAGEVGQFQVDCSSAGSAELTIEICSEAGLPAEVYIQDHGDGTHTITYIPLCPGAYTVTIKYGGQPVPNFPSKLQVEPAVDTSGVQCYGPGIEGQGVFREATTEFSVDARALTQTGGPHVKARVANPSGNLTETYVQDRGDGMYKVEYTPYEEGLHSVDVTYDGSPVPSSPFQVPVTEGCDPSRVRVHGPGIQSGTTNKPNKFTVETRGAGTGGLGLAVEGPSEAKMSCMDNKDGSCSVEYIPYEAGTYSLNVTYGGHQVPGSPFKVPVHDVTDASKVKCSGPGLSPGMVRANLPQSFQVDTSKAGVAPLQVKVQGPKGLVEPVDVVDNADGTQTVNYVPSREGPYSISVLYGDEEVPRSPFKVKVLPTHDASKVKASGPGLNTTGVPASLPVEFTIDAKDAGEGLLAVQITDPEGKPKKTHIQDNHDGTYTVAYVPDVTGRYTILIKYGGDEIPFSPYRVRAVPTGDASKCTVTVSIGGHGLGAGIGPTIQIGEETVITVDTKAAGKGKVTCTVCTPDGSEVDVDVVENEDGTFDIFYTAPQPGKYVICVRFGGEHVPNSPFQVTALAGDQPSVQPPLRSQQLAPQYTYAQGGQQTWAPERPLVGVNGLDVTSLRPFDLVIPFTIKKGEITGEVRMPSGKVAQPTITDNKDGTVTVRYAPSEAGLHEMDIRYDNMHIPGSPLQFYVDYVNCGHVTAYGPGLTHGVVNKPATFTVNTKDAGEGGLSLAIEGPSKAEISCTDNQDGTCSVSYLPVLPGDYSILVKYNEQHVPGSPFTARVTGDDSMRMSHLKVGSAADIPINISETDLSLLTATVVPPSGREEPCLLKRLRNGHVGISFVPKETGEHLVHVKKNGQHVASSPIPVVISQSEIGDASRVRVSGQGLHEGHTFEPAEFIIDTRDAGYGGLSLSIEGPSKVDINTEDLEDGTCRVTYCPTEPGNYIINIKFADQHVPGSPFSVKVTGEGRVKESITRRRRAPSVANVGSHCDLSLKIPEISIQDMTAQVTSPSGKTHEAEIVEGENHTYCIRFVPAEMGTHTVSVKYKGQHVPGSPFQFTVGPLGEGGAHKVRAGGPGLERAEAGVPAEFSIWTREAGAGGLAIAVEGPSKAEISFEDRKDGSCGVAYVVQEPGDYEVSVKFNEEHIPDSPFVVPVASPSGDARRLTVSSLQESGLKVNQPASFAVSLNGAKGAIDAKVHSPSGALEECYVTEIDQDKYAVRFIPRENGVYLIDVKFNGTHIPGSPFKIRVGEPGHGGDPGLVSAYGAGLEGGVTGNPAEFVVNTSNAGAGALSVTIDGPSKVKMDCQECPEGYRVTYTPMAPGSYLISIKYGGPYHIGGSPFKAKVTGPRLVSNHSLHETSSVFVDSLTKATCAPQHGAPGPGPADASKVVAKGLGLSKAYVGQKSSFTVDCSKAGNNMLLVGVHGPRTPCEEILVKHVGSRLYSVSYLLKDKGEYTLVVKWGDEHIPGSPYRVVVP
Sequence of UniProt P30533 (P30533 whole entry): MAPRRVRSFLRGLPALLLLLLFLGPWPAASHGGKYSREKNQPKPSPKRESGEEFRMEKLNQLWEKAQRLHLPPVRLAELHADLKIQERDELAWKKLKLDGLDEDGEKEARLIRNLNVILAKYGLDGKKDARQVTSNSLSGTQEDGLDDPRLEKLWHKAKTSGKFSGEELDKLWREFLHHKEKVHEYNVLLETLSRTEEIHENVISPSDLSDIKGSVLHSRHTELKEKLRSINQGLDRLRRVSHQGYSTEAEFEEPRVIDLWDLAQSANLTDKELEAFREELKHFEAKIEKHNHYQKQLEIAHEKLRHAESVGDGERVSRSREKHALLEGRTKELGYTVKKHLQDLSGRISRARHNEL
Sequence of UniProt P17301 (P17301 whole entry): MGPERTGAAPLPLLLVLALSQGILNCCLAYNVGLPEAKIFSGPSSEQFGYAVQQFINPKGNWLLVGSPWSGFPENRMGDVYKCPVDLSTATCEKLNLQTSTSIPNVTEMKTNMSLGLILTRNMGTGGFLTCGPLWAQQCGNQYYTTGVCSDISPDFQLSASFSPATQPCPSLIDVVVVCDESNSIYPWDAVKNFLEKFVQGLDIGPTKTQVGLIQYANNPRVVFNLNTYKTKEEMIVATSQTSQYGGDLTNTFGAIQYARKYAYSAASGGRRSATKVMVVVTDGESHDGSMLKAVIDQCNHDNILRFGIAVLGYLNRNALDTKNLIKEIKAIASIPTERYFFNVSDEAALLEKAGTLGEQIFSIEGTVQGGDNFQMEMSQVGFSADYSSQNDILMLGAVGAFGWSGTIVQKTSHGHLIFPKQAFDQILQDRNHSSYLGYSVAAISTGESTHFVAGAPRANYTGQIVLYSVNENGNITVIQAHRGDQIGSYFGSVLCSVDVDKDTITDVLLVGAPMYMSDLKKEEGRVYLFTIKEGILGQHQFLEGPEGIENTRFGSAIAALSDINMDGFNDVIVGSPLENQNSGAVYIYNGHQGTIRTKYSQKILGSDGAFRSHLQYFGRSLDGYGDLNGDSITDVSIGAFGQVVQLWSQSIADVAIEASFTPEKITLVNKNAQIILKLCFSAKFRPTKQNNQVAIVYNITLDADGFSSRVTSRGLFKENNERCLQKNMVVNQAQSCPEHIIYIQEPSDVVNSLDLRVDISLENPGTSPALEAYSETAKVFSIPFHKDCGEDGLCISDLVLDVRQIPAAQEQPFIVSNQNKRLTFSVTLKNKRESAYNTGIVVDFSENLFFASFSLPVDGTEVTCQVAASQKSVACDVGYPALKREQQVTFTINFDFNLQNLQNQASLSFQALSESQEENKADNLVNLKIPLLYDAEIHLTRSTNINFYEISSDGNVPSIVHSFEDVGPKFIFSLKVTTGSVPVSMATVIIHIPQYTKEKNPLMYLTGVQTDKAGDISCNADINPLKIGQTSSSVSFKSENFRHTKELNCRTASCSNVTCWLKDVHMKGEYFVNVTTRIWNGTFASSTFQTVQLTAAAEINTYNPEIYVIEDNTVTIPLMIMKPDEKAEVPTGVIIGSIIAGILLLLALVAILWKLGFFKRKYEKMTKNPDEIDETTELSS

Compound in the test: C#CCNC(=O)CCSSCCC(=O)NCCc1ccc(C=O)c(C=O)c1
Description: lysine labeling ratio R10:1 (500 µM / 50 µM probe), SILAC-ABPP in living cells; higher = lower intrinsic lysine reactivity toward the probe, active = 2 or less. As to conditions: HeLa; probe concentrations 500 vs 50 µM. Summed up:
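For each lysine, R is the median over forward and reverse replicates of the filtered median MS1 peptide ratio of high probe to low probe. The probe, an alkyne-tagged, disulfide-linked lysine probe, was given at 500 µM or 50 µM to living SILAC light and heavy HeLa cells in PBS at room temperature, with label swaps. Values are capped at 20.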
As for “FLNA (lysine site: K2387) (UniProt P21333)”, the “lysine labeling ratio R10:1” value was 11.9 (inactive).

As for UniProt Q29980 (lysine site: K190), the “lysine labeling ratio R10:1” value was 1.17 (active). As for “DNASE1L1 (lysine site: K33) (UniProt P49184)”, the figure is 11 (inactive); as for “CCT5 (lysine site: K399) (UniProt P48643)”, 2.73 (inactive). As for “ARPC2 (lysine site: K275) (UniProt O15144)”, the figure is 2.12 (inactive).

With “RPSA (lysine site: K52) (UniProt P08865)”, the “lysine labeling ratio R10:1” value is 1.63 (active).

For UniProt P55072 (lysine site: K148), the “lysine labeling ratio R10:1” value is 5.57 (inactive). For the target “ACTN4 (lysine site: K592) (UniProt O43707)”, the “lysine labeling ratio R10:1” value was 6.67 (inactive). Regarding “ITGA2 (lysine site: K1046) (UniProt P17301)”, the “lysine labeling ratio R10:1” value is 6.48 (inactive).

For “FLNB (lysine site: K1584) (UniProt O75369)”, the “lysine labeling ratio R10:1” value is 3.06 (inactive). To UniProt Q99623 (lysine site: K218) belongs 2.79 (inactive); to UniProt O95980 (lysine site: K684), 1.24 (active); to “ACSL3 (lysine site: K422) (UniProt O95573)”, 1.49 (active). With “RPL35A (lysine site: K45) (UniProt P18077)”, the “lysine labeling ratio R10:1” value is 1.38 (active). To “RAB11B (lysine site: K179) (UniProt Q15907)” belongs 3.25 (inactive); to “ITGAV (lysine site: K338) (UniProt P06756)”, 3.21 (inactive); to “LRPAP1 (lysine site: K65) (UniProt P30533)”, 4.18 (inactive).
